Binding signal data for one sequence are collected here from article PMC7862700, “An all-to-all approach to the identification of sequence-specific readers for epigenetic DNA modifications on cytosine”.

Holding throughout (experiment): DAPPL (digital affinity profiling via proximity ligation, sequencing); 10 mM Tris-HCl pH 7.5, 50 mM NaCl, 1 mM DTT, 4% glycerol, room temperature, 30 min; GST-TFs on glutathione beads, 16-mer random dsDNA library, 0.1% formaldehyde crosslink after washing; high values mean tight binding
The target of one test is T1, FLI1 (Homo sapiens, UniProt Q01543 1-452).
T1 sequence: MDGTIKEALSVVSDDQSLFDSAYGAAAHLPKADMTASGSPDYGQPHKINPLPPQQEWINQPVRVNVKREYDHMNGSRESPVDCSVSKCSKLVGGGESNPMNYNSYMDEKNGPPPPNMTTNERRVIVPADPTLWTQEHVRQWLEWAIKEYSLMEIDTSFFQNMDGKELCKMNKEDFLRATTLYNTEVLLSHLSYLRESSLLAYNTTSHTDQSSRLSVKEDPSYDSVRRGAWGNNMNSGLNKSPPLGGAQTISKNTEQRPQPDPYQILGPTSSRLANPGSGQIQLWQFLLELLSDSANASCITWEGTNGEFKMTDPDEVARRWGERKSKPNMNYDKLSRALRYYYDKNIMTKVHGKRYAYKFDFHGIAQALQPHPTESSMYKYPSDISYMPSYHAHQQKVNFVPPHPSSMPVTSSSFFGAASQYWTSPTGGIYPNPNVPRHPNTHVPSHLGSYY
As to conditions: protein: recombinant; tags: N-terminal GST; dsDNA, one strand shown. In a few lines: (§1)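 Sequencing on an Illumina NextSeq500 followed washing, crosslinking with 0.1% formaldehyde, proximity ligation (BsaI/T4 ligase, 1 h, 37 °C) and PCR amplification of pools that had been incubated for 30 min at room temperature with 200 nmole of a random double-stranded 16-mer DNA library in Tris/NaCl/DTT/glycerol buffer. Each pool held DNA-barcoded human transcription factors, expressed in yeast as GST fusions and captured on glutathione beads, plus a tag-only sample. Binding signal is a hexamer's read frequency for a factor divided by its frequency in the tag-only sample.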

The target in a further test is T2, ELK1 (Homo sapiens, UniProt P19419 1-428).
T2 sequence: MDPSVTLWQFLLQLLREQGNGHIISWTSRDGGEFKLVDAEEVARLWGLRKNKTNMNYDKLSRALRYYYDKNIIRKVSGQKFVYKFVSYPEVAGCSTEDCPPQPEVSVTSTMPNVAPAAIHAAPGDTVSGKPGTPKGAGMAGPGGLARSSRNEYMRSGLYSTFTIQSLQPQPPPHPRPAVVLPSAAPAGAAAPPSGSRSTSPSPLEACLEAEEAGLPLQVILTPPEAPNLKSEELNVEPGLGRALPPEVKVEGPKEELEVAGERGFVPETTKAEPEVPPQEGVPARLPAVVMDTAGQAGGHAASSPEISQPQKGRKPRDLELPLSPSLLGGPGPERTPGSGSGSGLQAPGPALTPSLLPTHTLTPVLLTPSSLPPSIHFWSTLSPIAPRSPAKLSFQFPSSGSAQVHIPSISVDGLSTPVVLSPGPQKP
Particulars: protein: recombinant; tags: N-terminal GST; dsDNA, one strand shown. Summed up:
as §1

The target of a further test is T3, GABPA (Homo sapiens, UniProt Q06546 1-454).
T3 sequence: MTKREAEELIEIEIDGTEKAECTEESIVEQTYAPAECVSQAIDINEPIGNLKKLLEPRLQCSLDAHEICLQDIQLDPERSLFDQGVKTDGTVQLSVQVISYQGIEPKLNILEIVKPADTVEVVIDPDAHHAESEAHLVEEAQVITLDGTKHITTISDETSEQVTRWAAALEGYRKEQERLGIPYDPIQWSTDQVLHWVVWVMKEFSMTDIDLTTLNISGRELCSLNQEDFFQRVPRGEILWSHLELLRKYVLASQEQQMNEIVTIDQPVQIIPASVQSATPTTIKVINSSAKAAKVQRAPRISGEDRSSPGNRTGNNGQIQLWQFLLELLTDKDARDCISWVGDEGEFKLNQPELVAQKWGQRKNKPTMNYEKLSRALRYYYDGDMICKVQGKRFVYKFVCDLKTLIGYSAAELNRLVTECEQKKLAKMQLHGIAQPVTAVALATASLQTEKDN
As to conditions: protein: recombinant; tags: N-terminal GST; dsDNA, one strand shown. In a few lines: as §1

The target of the next test is T4, ERG (Homo sapiens, UniProt P11308 1-479).
T4 sequence: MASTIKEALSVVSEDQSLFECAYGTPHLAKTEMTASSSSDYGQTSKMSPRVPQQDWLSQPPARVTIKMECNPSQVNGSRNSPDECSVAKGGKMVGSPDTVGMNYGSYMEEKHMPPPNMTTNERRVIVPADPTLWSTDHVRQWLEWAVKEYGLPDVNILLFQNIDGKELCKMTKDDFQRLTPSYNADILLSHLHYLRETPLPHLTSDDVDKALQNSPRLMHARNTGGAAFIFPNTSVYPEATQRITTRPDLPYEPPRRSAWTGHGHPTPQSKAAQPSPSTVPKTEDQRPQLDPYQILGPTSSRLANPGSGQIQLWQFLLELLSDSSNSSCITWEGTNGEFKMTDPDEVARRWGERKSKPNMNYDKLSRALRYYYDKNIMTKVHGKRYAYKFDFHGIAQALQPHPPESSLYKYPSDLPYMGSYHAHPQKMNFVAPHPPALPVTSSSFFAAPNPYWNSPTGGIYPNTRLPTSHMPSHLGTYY
Particulars: protein: recombinant; tags: N-terminal GST; dsDNA, one strand shown. In a few lines:
as §1

The target of another test is ELF1 (Homo sapiens, UniProt P32519 1-619). As to conditions: protein: recombinant; tags: N-terminal GST; dsDNA, one strand shown. In a few lines: as §1
Chain of ELF1 (P32519 whole entry): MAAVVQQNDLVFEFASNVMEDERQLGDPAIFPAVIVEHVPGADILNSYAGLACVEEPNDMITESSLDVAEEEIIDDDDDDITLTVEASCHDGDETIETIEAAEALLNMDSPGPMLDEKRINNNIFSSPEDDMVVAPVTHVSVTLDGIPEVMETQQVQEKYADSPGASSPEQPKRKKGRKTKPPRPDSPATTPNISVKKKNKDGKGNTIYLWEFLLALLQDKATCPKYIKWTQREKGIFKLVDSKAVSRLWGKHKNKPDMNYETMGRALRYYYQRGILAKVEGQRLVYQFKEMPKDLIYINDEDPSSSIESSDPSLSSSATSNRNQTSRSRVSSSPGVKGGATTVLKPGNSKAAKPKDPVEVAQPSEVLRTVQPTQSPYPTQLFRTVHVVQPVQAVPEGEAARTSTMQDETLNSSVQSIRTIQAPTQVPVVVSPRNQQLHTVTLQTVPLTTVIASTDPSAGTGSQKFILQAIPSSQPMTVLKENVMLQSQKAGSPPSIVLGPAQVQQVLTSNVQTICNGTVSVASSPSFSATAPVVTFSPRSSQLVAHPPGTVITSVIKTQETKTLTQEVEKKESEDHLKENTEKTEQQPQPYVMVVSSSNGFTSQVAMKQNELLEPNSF
In a further test the target is T5, EHF (Homo sapiens, UniProt Q9NZC4 1-300).
T5 sequence: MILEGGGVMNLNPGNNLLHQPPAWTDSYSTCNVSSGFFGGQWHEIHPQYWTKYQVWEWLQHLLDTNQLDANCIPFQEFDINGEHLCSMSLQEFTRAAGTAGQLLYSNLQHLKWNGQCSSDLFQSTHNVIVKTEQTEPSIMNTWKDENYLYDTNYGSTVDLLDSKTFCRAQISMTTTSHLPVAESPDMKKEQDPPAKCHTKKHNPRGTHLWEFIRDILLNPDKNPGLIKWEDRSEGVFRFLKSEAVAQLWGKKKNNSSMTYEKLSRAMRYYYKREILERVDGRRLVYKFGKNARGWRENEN
As to conditions: protein: recombinant; tags: N-terminal GST; dsDNA, one strand shown. In a few lines: as §1

In another test the target is SPI1 (Homo sapiens, UniProt P17947 1-270). As to conditions: protein: recombinant; tags: N-terminal GST; dsDNA, one strand shown. In a few lines: as §1
In another test the target is SPIB (Homo sapiens, UniProt Q01892 1-262). Particulars: protein: recombinant; tags: N-terminal GST; dsDNA, one strand shown. Summed up:
as §1

The target in a further test is T6, ELK3 (Homo sapiens, UniProt P41970 1-407).
T6 sequence: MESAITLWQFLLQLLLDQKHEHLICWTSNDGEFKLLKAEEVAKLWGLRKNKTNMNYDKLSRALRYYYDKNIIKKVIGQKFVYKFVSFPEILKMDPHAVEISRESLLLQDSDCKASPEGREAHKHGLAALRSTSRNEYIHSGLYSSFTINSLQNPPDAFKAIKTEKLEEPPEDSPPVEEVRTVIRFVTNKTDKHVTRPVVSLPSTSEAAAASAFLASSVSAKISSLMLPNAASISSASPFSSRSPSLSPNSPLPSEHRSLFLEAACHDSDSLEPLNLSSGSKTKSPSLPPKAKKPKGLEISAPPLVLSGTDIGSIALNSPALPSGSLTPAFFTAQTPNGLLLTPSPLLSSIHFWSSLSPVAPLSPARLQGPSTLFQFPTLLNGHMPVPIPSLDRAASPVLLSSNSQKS
Particulars: protein: recombinant; tags: N-terminal GST; dsDNA, one strand shown. In a few lines: as §1

The target in the next test is T7, FEV (Homo sapiens, UniProt Q99581 1-238).
T7 sequence: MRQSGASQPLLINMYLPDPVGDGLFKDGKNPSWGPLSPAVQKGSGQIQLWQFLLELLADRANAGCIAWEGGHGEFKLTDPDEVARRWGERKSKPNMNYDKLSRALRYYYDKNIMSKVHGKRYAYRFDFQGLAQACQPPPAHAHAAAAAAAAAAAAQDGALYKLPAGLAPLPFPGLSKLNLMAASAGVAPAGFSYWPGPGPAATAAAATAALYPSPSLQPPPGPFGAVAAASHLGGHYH
Particulars: protein: recombinant; tags: N-terminal GST; dsDNA, one strand shown. Summed up:
as §1

For another test, the target named is ETV5 (Homo sapiens, UniProt P41161 1-510). Particulars: protein: recombinant; tags: N-terminal GST; dsDNA, one strand shown. Summed up: as §1
Chain of ETV5 (P41161 whole entry): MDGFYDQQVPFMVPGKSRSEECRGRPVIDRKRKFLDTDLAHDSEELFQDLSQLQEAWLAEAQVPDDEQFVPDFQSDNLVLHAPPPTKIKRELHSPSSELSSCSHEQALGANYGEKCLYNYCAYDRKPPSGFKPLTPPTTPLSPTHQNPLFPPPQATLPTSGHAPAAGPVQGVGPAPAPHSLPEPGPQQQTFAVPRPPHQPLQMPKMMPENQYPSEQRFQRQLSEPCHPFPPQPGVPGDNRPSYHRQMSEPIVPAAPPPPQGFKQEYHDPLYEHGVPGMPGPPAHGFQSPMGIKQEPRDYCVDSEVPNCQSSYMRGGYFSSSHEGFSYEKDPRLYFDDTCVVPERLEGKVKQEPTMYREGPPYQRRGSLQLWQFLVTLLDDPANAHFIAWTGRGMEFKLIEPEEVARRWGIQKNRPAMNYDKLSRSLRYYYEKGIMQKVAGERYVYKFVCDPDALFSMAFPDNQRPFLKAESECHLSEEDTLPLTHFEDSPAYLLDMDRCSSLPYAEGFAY
For a further test, the target named is HSF1 (Homo sapiens, UniProt Q00613 1-529). Particulars: protein: recombinant; tags: N-terminal GST; chain copies: 3; dsDNA, one strand shown. In a few lines:
as §1

Another test has as its target T8, SPIC (Homo sapiens, UniProt Q8N5J4 1-248).
T8 sequence: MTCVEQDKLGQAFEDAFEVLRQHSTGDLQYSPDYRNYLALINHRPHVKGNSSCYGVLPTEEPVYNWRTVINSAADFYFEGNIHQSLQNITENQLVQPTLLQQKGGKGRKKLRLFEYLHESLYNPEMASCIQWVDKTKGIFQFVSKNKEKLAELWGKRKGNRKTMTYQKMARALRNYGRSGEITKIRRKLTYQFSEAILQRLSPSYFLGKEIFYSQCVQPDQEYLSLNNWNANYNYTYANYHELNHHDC
Particulars: protein: recombinant; tags: N-terminal GST; dsDNA, one strand shown. In a few lines: as §1

The target of the next test is ELF4 (Homo sapiens, UniProt Q99607 1-663). As to conditions: protein: recombinant; tags: N-terminal GST; dsDNA, one strand shown. In a few lines: as §1
Chain of ELF4 (Q99607 whole entry): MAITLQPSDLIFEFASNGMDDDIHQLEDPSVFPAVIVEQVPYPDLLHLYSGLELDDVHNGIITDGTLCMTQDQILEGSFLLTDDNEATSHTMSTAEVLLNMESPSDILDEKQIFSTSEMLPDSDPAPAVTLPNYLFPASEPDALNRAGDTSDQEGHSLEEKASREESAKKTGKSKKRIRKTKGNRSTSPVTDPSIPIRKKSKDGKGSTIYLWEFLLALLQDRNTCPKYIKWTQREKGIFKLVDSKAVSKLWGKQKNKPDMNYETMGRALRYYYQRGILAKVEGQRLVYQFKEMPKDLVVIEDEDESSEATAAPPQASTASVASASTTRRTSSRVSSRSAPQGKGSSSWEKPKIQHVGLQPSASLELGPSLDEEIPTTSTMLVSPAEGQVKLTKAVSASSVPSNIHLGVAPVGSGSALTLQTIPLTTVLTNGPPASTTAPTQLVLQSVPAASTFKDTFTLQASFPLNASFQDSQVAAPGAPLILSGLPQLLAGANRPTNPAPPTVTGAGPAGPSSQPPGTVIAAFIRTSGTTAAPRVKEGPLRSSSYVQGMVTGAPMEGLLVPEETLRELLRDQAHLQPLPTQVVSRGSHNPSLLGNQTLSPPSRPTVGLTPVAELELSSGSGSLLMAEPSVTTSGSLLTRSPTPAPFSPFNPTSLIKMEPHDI
The target of a further test is T9, ELK4 (Homo sapiens, UniProt P28324-2 1-405).
T9 sequence: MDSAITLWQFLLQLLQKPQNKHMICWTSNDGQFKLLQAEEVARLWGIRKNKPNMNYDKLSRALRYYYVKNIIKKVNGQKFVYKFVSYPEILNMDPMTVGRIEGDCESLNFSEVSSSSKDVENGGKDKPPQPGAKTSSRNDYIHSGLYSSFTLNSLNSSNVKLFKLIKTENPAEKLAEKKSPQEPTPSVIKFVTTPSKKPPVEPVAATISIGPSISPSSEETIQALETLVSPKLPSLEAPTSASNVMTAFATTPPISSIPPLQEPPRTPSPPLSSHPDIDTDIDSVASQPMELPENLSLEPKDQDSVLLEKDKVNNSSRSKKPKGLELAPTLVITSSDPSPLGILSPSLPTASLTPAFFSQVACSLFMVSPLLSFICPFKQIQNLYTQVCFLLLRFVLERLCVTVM
Particulars: protein: recombinant; tags: N-terminal GST; dsDNA, one strand shown. In a few lines: as §1

The next test addresses T10, ETV2 (Homo sapiens, UniProt O00321 1-342).
T10 sequence: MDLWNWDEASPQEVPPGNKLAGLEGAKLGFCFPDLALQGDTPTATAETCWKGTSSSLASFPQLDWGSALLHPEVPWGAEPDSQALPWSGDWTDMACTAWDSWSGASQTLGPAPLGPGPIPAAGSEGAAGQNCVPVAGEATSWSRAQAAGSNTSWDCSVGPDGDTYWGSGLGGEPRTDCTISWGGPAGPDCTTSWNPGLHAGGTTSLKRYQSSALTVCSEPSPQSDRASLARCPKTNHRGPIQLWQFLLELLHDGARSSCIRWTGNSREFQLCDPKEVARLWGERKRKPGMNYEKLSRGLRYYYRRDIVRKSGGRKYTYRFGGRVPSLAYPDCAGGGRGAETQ
As to conditions: protein: recombinant; tags: N-terminal GST; dsDNA, one strand shown. Summed up: as §1

The target in another test is CRX (Homo sapiens, UniProt O43186 1-299). Particulars: protein: recombinant; tags: N-terminal GST; dsDNA, one strand shown. Summed up: as §1
Chain of CRX (O43186 whole entry): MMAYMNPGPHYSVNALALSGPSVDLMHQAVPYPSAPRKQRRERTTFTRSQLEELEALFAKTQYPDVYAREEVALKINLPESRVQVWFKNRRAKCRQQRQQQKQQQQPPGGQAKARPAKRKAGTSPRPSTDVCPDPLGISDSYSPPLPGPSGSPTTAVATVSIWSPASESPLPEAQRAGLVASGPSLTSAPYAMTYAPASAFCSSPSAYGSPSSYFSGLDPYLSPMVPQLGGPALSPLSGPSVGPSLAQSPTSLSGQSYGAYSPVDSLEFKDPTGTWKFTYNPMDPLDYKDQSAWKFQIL
In a further test the target is ETV1 (Homo sapiens, UniProt P50549 1-477). As to conditions: protein: recombinant; tags: N-terminal GST; dsDNA, one strand shown. In a few lines:
as §1

Chain of HSF1 (Q00613 whole entry): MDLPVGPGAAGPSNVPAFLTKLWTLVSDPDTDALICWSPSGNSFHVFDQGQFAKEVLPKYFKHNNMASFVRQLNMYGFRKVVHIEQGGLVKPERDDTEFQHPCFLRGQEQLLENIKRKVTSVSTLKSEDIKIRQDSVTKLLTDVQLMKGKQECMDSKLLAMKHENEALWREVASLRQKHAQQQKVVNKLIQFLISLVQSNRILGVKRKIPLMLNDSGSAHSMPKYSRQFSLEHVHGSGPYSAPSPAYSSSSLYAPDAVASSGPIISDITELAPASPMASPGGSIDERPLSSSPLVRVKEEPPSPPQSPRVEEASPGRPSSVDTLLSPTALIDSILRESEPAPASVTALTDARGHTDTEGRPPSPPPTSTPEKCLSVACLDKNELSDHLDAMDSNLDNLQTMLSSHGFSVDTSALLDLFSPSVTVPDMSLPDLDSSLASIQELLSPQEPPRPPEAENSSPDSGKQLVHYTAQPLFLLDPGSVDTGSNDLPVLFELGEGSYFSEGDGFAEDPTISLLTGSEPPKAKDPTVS
Chain of SPIB (Q01892 whole entry): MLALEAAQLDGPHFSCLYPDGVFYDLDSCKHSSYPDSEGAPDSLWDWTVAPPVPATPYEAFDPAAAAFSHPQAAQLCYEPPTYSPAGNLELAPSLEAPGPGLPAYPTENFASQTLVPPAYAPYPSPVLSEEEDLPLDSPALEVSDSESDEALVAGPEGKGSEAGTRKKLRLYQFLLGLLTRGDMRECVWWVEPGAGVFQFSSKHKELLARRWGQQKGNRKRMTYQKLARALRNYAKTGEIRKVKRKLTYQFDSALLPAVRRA
Chain of ETV1 (P50549 whole entry): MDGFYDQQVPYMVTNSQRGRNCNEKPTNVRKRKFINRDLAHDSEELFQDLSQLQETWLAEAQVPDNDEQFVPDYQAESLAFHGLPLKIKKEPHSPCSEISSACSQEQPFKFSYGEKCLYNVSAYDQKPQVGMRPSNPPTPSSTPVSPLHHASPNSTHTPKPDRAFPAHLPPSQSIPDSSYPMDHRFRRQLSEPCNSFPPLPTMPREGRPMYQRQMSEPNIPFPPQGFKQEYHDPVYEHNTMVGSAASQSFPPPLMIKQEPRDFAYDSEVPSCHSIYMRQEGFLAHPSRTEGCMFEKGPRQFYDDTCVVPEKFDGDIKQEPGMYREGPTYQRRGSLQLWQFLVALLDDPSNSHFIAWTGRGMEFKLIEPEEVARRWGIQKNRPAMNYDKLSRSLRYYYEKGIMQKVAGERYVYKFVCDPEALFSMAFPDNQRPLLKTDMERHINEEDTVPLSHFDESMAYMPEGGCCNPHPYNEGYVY

Take GATACT: the binding signal in the test with FLI1 was 1.14 fold enrichment (6-mer frequency, TF over GST control); in the test with ELK1 it was 1.01 fold enrichment (6-mer frequency, TF over GST control); with GABPA it was 1.2 fold enrichment (6-mer frequency, TF over GST control); in the test with ERG it was 1.21 fold enrichment (6-mer frequency, TF over GST control); with ELF1 it was 1.1 fold enrichment (6-mer frequency, TF over GST control); with EHF, 1.21 fold enrichment (6-mer frequency, TF over GST control). For the same sequence, the binding signal with SPI1 is 1.12 fold enrichment (6-mer frequency, TF over GST control); in the test with SPIB it was 1.16 fold enrichment (6-mer frequency, TF over GST control); with ELK3, 1.09 fold enrichment (6-mer frequency, TF over GST control); with FEV it was 1.1 fold enrichment (6-mer frequency, TF over GST control); with ETV5, 1.07 fold enrichment (6-mer frequency, TF over GST control); in the test with HSF1, 1.07 fold enrichment (6-mer frequency, TF over GST control). The binding signal with SPIC was 1.05 fold enrichment (6-mer frequency, TF over GST control); with ELF4, 1.18 fold enrichment (6-mer frequency, TF over GST control); with ELK4, 1.18 fold enrichment (6-mer frequency, TF over GST control); with ETV2, 1.02 fold enrichment (6-mer frequency, TF over GST control); in the test with CRX it was 1.07 fold enrichment (6-mer frequency, TF over GST control); with ETV1, 1.1 fold enrichment (6-mer frequency, TF over GST control).
